Results: PubChem BioAssay (NCI)
Values joined by “and” are separate entries in the source; they are usually repeats but may differ in a detail not shown here. Equal values may be shown once. Compounds without any hit were thinned out: in the full panel of roughly 83,000, 20% have a hit.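 48-hour exposure, single concentration, 96-well plates; percent growth endpoint where 0 means no net growth. Active: below 10.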 Active and inactive are the calls of the source.

Tests used:
Test in all cases: NCI-60 one-dose screen, 48 h (100 = growth as untreated, 0 = no growth, -100 = all killed)
Details in all cases: 10 µM unless noted
HCT-15 colon = system: HCT-15 colon
HT29 colon = system: HT29 colon
SNB-75 CNS = system: SNB-75 CNS
SNB-19 CNS = system: SNB-19 CNS
U251 CNS = system: U251 CNS
PC-3 prostate = system: PC-3 prostate
SK-MEL-5 melanoma = system: SK-MEL-5 melanoma
UACC-62 melanoma = system: UACC-62 melanoma
LOX IMVI melanoma = system: LOX IMVI melanoma
SK-MEL-28 melanoma = system: SK-MEL-28 melanoma

Measured: growth

O=C(N/N=C/c1ccc(Cl)cc1)c1ccc(OCc2nc3ccc(Cl)cc3[nH]2)cc1
active: HCT-15 colon -47.1% | HT29 colon -55.7% | U251 CNS -88.5% | PC-3 prostate -10.1% | LOX IMVI melanoma -81%
inactive: SNB-75 CNS 53.9% | SNB-19 CNS 35% | SK-MEL-5 melanoma 52.2% | UACC-62 melanoma 47.5% | SK-MEL-28 melanoma 41%

Nc1cc(-c2c[nH]c3ccc(Br)cc23)nc2cc(-c3c[nH]c4ccccc34)nn12
active: HCT-15 colon -67% | HT29 colon -54.8% | SNB-75 CNS -11% | SNB-19 CNS -77.6% | U251 CNS -83.3% | SK-MEL-5 melanoma -96.4% | UACC-62 melanoma -89.4% | LOX IMVI melanoma -86.8% | SK-MEL-28 melanoma -98.5%

COc1ccc(C(=O)c2cc(C(C)=O)c3c(C)cc(C)cn23)cc1
inactive: HCT-15 colon 65.9% | HT29 colon 72.5% | SNB-19 CNS 24.8% | U251 CNS 32.4% | SK-MEL-5 melanoma 33.6% | UACC-62 melanoma 63.4% | LOX IMVI melanoma 54.9% | SK-MEL-28 melanoma 72.9%
active: SNB-75 CNS 2.27%

O=C(CSc1nnc(-c2ccc(-c3nc4ccccc4[nH]3)cc2)o1)Nc1ccc(Cl)cc1
active: U251 CNS -75.4% | PC-3 prostate 7.32% | LOX IMVI melanoma -92.4% | SK-MEL-28 melanoma -85%
inactive: HCT-15 colon 19.3% | HT29 colon 26.6% | SNB-75 CNS 62.4% | SK-MEL-5 melanoma 34.1% | UACC-62 melanoma 23.9%

Cn1ncc2c(N)nc(Oc3ccccc3-c3ccccc3)nc21
inactive: HCT-15 colon 10.7% | HT29 colon 14.9% | U251 CNS 32.6% | PC-3 prostate 58.5% | UACC-62 melanoma 26.3% | LOX IMVI melanoma 34.7% | SK-MEL-28 melanoma 53.7%
active: SNB-75 CNS 8.98% | SK-MEL-5 melanoma 0.935%

S=C(NCCc1ccccc1)Nc1ccc(OCc2nc3ccc(Cl)cc3[nH]2)cc1
active: HCT-15 colon 4.3% | LOX IMVI melanoma -46.3%
inactive: HT29 colon 32.2% | SNB-75 CNS 33.4% | U251 CNS 16% | PC-3 prostate 39.8% | SK-MEL-5 melanoma 40.8% | UACC-62 melanoma 34.5% | SK-MEL-28 melanoma 48%

COc1ccc(-c2cc(C(=O)N=Nc3c(O)[nH]c4ccc(Cl)cc34)c3ccccc3n2)cc1
inactive: SNB-75 CNS 62.9% | PC-3 prostate 48% | SK-MEL-5 melanoma 93% | UACC-62 melanoma 73.2%
active: HCT-15 colon -42.2% | HT29 colon -17.3% | U251 CNS -64.1% | LOX IMVI melanoma -29.8% | SK-MEL-28 melanoma -6.34%

CCCCN1C(=O)/C(=C\C(=O)c2cc3ccccc3oc2=O)c2ccccc21
active: HCT-15 colon 2.32%
inactive: HT29 colon 71.2% | SNB-75 CNS 61.6% | U251 CNS 88.2% | PC-3 prostate 83.3% | SK-MEL-5 melanoma 84.5% | UACC-62 melanoma 65.8% | LOX IMVI melanoma 57% | SK-MEL-28 melanoma 52.2%

Cc1ccc(O)cc1Nc1nc(SCCN2CCOCC2)nc2c1cnn2CC(Cl)c1ccc(Br)cc1 (configuration not stated)
active: HCT-15 colon 0.154% | HT29 colon -30.2% | SNB-75 CNS 4.06% | SK-MEL-5 melanoma -0.938% | LOX IMVI melanoma -88.4%
inactive: U251 CNS 15.4% | UACC-62 melanoma 15.6% | SK-MEL-28 melanoma 17.1%

COc1ccc(C2=NN(C(=O)[C@H]3[C@@H](c4ccco4)c4sc(=O)[nH]c4S[C@@H]3C)C(c3ccc4ccccc4c3)C2)cc1 (some centres not stated)
inactive: HCT-15 colon 12% | HT29 colon 15.3% | SNB-75 CNS 50.8% | U251 CNS 19.5% | SK-MEL-5 melanoma 36.5% | UACC-62 melanoma 29% | LOX IMVI melanoma 31.3% | SK-MEL-28 melanoma 32%

CC(C)C[C@H](NC(=O)CNC(=O)C[C@H]1O[C@@H]2OC3(C)CC[C@H]4[C@H](C)CC[C@@H]([C@H]1C)[C@@]24O3)B(O)O
inactive: HCT-15 colon 33.1% | U251 CNS 17.4%
active: HT29 colon -43.6% | SNB-75 CNS -34.8% | PC-3 prostate 9.34% | SK-MEL-5 melanoma -87.6% | UACC-62 melanoma -81.2% | LOX IMVI melanoma -83.6% | SK-MEL-28 melanoma -34.4%

Cn1cc(-c2cc3nc(-c4cn(C)c5ncc(Br)cc45)cc(N)n3n2)c2cc(F)ccc21
active: HCT-15 colon 8.7% | HT29 colon -28.5% | U251 CNS -26.1% | UACC-62 melanoma -7.29% | LOX IMVI melanoma -69.7%
inactive: SNB-75 CNS 24.9% | PC-3 prostate 19.2% | SK-MEL-5 melanoma 40.4% | SK-MEL-28 melanoma 22.6%

C#CCCCNCCNc1ccnc2cc(Cl)ccc12
inactive: HCT-15 colon 43.5% | HT29 colon 25.7% | SNB-75 CNS 100% | SNB-19 CNS 101% | U251 CNS 84.3% | SK-MEL-5 melanoma 45.9% | UACC-62 melanoma 73.5% | LOX IMVI melanoma 40.1% | SK-MEL-28 melanoma 79%

N#CC1=C(c2cccs2)Nc2c(c(-c3ccccc3)nn2-c2ccccc2)C12C(=O)Nc1ccc(Cl)cc12 (configuration not stated)
inactive: HCT-15 colon 10.5% | HT29 colon 14.4% | SNB-75 CNS 36.9% | U251 CNS 16.2% | PC-3 prostate 12.8% | SK-MEL-5 melanoma 25.1% | UACC-62 melanoma 15.4% | LOX IMVI melanoma 25.8% | SK-MEL-28 melanoma 41.8%

COc1ccc(-c2cc(C)nc3[nH]c(=O)sc23)cc1
inactive: HCT-15 colon 88.1% | HT29 colon 93.3% | PC-3 prostate 81.3% | SK-MEL-5 melanoma 80.4% | UACC-62 melanoma 60.9% | LOX IMVI melanoma 45.9% | SK-MEL-28 melanoma 89.8%
active: SNB-75 CNS -4.05% | U251 CNS 9.93%

COc1cc(/C=C/C(=O)c2cnn(-c3cc(=O)[nH]c4ccc(C)cc34)c2C)cc(OC)c1OC
inactive: SNB-75 CNS 45.1%
active: HCT-15 colon -38.7% | HT29 colon -67.3% | U251 CNS -85% | PC-3 prostate 5.99% | SK-MEL-5 melanoma -95.2% | UACC-62 melanoma -71.9% | LOX IMVI melanoma -92% | SK-MEL-28 melanoma -77.2%

CCCCNc1ccc2c3c(cccc13)C(=O)N(NCC(O)COc1ccc3c(C)cc(=O)oc3c1)C2=O (configuration not stated)
inactive: HCT-15 colon 77.3% | HT29 colon 100% | SNB-75 CNS 94.1% | U251 CNS 96.5% | PC-3 prostate 84% | SK-MEL-5 melanoma 77.9% | UACC-62 melanoma 69.2% | LOX IMVI melanoma 81.3% | SK-MEL-28 melanoma 103%

NC1(c2ccc(-c3ccc4ncnc(NCc5ccccc5)c4c3)cn2)COC1
inactive: HCT-15 colon 109% and 102% | HT29 colon 122% and 108% | SNB-75 CNS 115% and 103% | SNB-19 CNS 100% and 98.8% | U251 CNS 112% and 108% | SK-MEL-5 melanoma 101% and 107% | UACC-62 melanoma 104% and 94% | LOX IMVI melanoma 99% and 102% | SK-MEL-28 melanoma 104% and 107%

COc1ccc(-c2cc(C(=O)Oc3ccc(C=O)cc3OC)nn2-c2ccc(S(C)(=O)=O)cc2)cc1
inactive: HCT-15 colon 81.9% | HT29 colon 110% | SNB-75 CNS 99.9% | U251 CNS 101% | PC-3 prostate 90.7% | SK-MEL-5 melanoma 98% | UACC-62 melanoma 88% | LOX IMVI melanoma 90.1% | SK-MEL-28 melanoma 117%

COc1cc(C2CC(c3cc(OC)c(OC)c(OC)c3)=Nc3c(N)nc(N)nc3N2)ccc1Oc1nc(Nc2ccc(F)cc2)nc(N(C)C)n1 (configuration not stated)
inactive: SNB-75 CNS 55.9% | SNB-19 CNS 70.7% | U251 CNS 56.4% | SK-MEL-5 melanoma 36% | UACC-62 melanoma 83.6% | LOX IMVI melanoma 10.3% | SK-MEL-28 melanoma 74%
active: HCT-15 colon 4.98% | HT29 colon 7.02%

Cc1cc(C(NC(=O)CCCCCNc2cccc3c2C(=O)N(C2CCC(=O)CC2=O)C3=O)c2cccc(N(C)C)c2)c(O)c2ncccc12 (configuration not stated)
inactive: HT29 colon 28.6% | SNB-75 CNS 32.9% | U251 CNS 17.6% | SK-MEL-28 melanoma 10.7%
active: HCT-15 colon 8.01% | PC-3 prostate 7.35% | SK-MEL-5 melanoma -70.1% | UACC-62 melanoma -6.03% | LOX IMVI melanoma 0.535%

Cc1ccc(S(=O)(=O)Nc2ccc(-c3ccc4c(c3)NC(=O)/C4=C\c3ccc[nH]3)cc2)cc1
inactive: HCT-15 colon 68.7% | HT29 colon 78.5% | SNB-75 CNS 96.1% | U251 CNS 77.3% | PC-3 prostate 80.1% | SK-MEL-5 melanoma 99.1% | UACC-62 melanoma 89.8% | LOX IMVI melanoma 91.7% | SK-MEL-28 melanoma 95.9%
